# In ChEMBL document CHEMBL4888484, “Replenishing the malaria drug discovery pipeline: Screening and hit evaluation of the MMV Hit Generation Library 1 (HGL1) against asexual blood stage Plasmodium falciparum ,using a nano luciferase reporter read-out” (2022):
# About 410 (8.5%) of roughly 4,800 compounds showed an effect of 50% or more. The sample as a whole holds a higher share of strong results than the screen did.
# Tested on: Plasmodium falciparum
# Experiment: Confirmatory screen in NF54 pLDH assay, in single point, at 2uM, 72h
# Assay type: functional, Erythrocyte
# Conditions: timepoint 72 hour
row,Compound,% Inhibition
1,Cc1ccc(C)c(C(=O)Cn2nc3ccc(-c4ccc(Cl)cc4)nn3c2=O)c1,6%
2,CCc1[nH]nc(NC(=O)c2c(C)ccnc2O)c1C,-11%
3,CCn1cc(S(=O)(=O)N2CC(Oc3cccc(-c4nc(C)no4)c3)C2)cn1,7%
4,COCCCn1c(NS(=O)(=O)c2ccccc2)c(S(=O)(=O)c2ccc(C)cc2)c2nc3ccccc3nc21,49%
5,Cc1cc(NC(=O)[C@H](C)OC(=O)c2ccc3c(c2)OCC(=O)N3)on1,-19%
6,O=C(Cn1c(=O)n(Cc2ccco2)c(=O)c2ccccc21)NC1CCCCC1,10%
7,Nc1c(-c2ccc(F)cc2)nsc1C(=O)NC1CCN(Cc2ccccc2)CC1,8%
8,O=C1C2C(Cc3ccccc3)NC3(C(=O)Nc4ccccc43)C2C(=O)N1c1cccc(C(F)(F)F)c1 (stereo not drawn),6%
9,Cc1ccc(C(=O)N2CC(n3cnnc3C)C2)cc1F,-17%
10,CON(C)C[C@H](O)Cn1cc(Nc2ncnc3cc(F)ccc23)cn1,5%
11,Cc1ccc(N2C(=O)C[C@]3(CC3(c3ccccc3)c3ccccc3)C2=O)cc1,6%
12,COc1ccc(CNCc2ccc(C)cc2)cc1Cn1ccnc1,69%
13,CC(C)c1nc(O)cc(CN2CCCCC2)n1,4%
14,CCOC(=O)c1ncn(C2CCCCC2)c1N,10%
15,CN1CC[C@H](CN(C)Cc2ccc3cc(O)ccc3c2)C1,36%
16,O=C(C[C@H]1CCN(S(=O)(=O)c2ccc(F)cc2F)C1)NCc1ccccc1,10%
17,COc1ccc([C@H](NC(=O)CCc2ccccc2)c2c(O)ccc3ccccc23)cc1,-6%
18,COc1ccc(-c2nccn3cc(C(=O)NCCN(C)C4CCCCC4)nc23)cc1,5%
19,Cc1nnc2sc(-c3cnn(-c4ccccn4)c3C(F)(F)F)nn12,-4%
20,COc1cccc(C(=O)c2c[nH]c(C(=O)NCc3cccc(C(F)(F)F)c3)c2)c1,6%
21,CNCc1cc(OC)c(OC)cc1Cl,11%
22,CN([C@H]1CCc2nn(CC3CC3)c(=O)n2CC1)S(=O)(=O)c1ccccc1C(F)(F)F,1%
23,CC[C@H]1CN2C=NC(N3CCN(C(=O)Cc4ccccc4)CC3)=CC2=N1,25%
24,O=C(Cc1cccc2ccccc12)NC(C1CC1)C1CC1,-12%
25,N#CCC(=O)NC1CCC(CC2CCC(NC(=O)CC#N)CC2)CC1 (stereo not drawn),-2%
26,COc1cc(C(=O)Nc2nnc(-c3ccc(C)s3)[nH]2)on1,9%

row,Compound,% Inhibition
1,C[C@H]1CCC[C@@H](NCCc2ccccc2)CCC/C=C/c2cc(O)cc(O)c2C(=O)O1,72%
2,COc1cccc(CCc2ccccc2OC[C@H](CN(C)C)OC(=O)CCC(=O)O)c1,-5%
3,O=C(Cc1ccc(F)cc1)N[C@H](c1ccccc1)C1CC1,2%
4,CC(=O)N[C@H]1CCc2nc(N)sc2C1,13%
5,O=C(CC1COCCN1C(=O)C1CCc2ccccc21)c1ccco1 (stereo not drawn),-17%
6,Oc1ccc(-n2c(-c3ccccc3)ccc2-c2ccccc2)cc1,12%
7,CCc1ccc(-c2cc3n(n2)C[C@@](C)(C(=O)NC2CCCCC2)N(c2cc(C)cc(C)c2)C3=O)cc1,58%
8,N#CC1(c2ccccc2)c2ccccc2C(=O)c2ccccc21,-4%
9,Cc1ccc(Nc2c(C(=O)NCc3ccc(F)cc3)cnc3c2c(C)nn3C)cc1,-5%
10,Cc1ccccc1N1C(O)=Nc2ccccc2S1(=O)=O,-19%
11,N#Cc1c(CN2CCOCC2)cc(=O)n2c1[nH]c1ccccc12,0%
12,O=C(Cn1cnc2ccc(Cl)cc2c1=O)NCc1ccc2c(c1)OCO2,-5%
13,C[C@H](OC1CCCCCC1)C(=O)Nc1nc(C(N)=O)cs1,-11%
14,COc1ccc(-c2cc3ncc(C(=O)c4cc(Cl)ccc4O)cn3n2)cc1,78%
15,CCN(C(=O)[C@H]1CCN(C)[C@@H](C)C1)C1CCCC1,11%
16,COc1ccc(OC)c(S(=O)(=O)N2C[C@H]3CCCC(=O)N[C@H]3C2)c1,9%
17,O=C(Nc1ccc(NC2CCOCC2)cc1)c1cc(F)c(O)c(F)c1,-10%
18,OCCNCc1ccc(Cl)cc1Cl,6%
19,Cc1cccc2c(-c3cc(N)nc(N)n3)c[nH]c12,100%
20,COc1ccc(Nc2ncc(Cc3ccccc3C)s2)cc1,4%
21,Cc1nc2nnnn2c(C)c1C/C=C/c1ccccc1,8%
22,CC(=O)N1c2c(C)cccc2[C@@H](C)CC1(C)C,16%
23,Cc1ccc(C2C(C(=O)N3CCC(C)CC3)CCC(=O)N2C)cc1 (stereo not drawn),-1%
24,Cc1[nH]c2ccnn2c(=O)c1CC(=O)N1CC[C@H](C)c2cccc(O)c21,2%
25,CC[n+]1c(/C=C/N(C)c2ccccc2)oc2ccc(-c3ccccc3)cc21,91%
26,COc1cc2c(cc1CNc1nc(N)nc3c1CCNCC3)CCC2,11%

row,Compound,% Inhibition
1,CCc1ccc(CS(=O)(=O)NC(=O)c2cn3ccnc3s2)cc1,4%
2,O=C(NC[C@H]1CCCO1)c1cc(C(=O)C2CC2)c[nH]1,-8%
3,CC(C)(C)n1ncc2c1NC(=O)C[C@@H]2c1c(F)cccc1Cl,-19%
4,CN(Cc1ccsc1)C(=O)c1cc2ccccc2[nH]1,17%
5,Cc1oc(-c2ccc(C(=O)Nc3cccc(Cl)c3C)cc2)nc1COc1ccccc1,9%
6,O=C(CN1C[C@@H](c2ccccc2)Oc2ccccc2C1=O)Nc1ccccc1,-14%
7,COCCN(Cc1c(-c2ccccc2)noc1N1CCN(C)CC1)C(=O)c1ccc(C)cc1,12%
8,Cc1cc(C)cc(NC(=O)Cc2nc(C)c(C(=O)NCc3ccccc3)s2)c1,5%
9,O=C(NC1CCN(Cc2ccco2)CC1)c1ccco1,-2%
10,CC(=O)Nc1ccc(-c2cn3c4ccccc4ccc3[n+]2C)cc1,67%
11,CCc1ccc(NC(=O)[C@@H]2CCn3c(C(=O)c4ccccc4)ccc32)cc1,6%
12,CC1CCN(C[C@H](O)C(F)(F)F)CC1,5%
13,COc1cccc(NC(=O)N2CCN(c3nc4ccccc4n(Cc4ccccc4)c3=O)CC2)c1,0%
14,CN(C)c1cccc(C(=O)N2CCN(c3ncc(F)cn3)C(=O)C2)c1,10%
15,Cc1ccc(COc2cccc(CNC3CC3)c2)cc1,-1%
16,Cc1nc(-c2ccc(N3CCC(NCCCn4ccnc4)CC3)cc2)cs1,23%
17,Nc1nc(C2CC(N)C2)cc(N2CCC(Oc3ccccc3Cl)CC2)n1 (stereo not drawn),65%
18,COc1ccc(NC(=O)C2=NN(CC(=O)Nc3cccc(OC)c3)C(=O)CC2)cc1,-4%
19,Cn1ncn(CC(=O)c2cccc(Cl)c2Cl)c1=O,-14%
20,Cc1ccc(NC(=O)CN2N=C(C(=O)Nc3ccccc3)CCC2=O)cc1,-10%
21,CC(C)c1nnc(CNc2ccc(C#N)cc2)o1,8%
22,Cc1ccc(N2C(=O)CN(CC(C)C)[C@H]3CS(=O)(=O)C[C@H]32)cc1,14%
23,CS(=O)(=O)N1CC[C@H](CC(=O)N2CCN(c3ccc(F)cc3)CC2)C1,-21%
24,COc1ccc(NS(=O)(=O)c2ccc(NC(=O)CN(c3ccc(F)cc3)S(C)(=O)=O)cc2)cc1,12%
25,CCOc1cc([C@H]2Nc3ccccc3C(=O)N2c2ccccc2)ccc1OCc1ccc(F)cc1,-4%
26,Cn1cncc1CC(=O)Nc1ccnc(NC(=O)OC(C)(C)C)c1,100%

row,Compound,% Inhibition
1,CC(=O)N1CCN(c2nc3c(s2)C[C@@H](C(=O)NCc2ccccc2F)CC3)CC1,-22%
2,O=S(=O)(NC1CCCCC1)c1ccc(Cl)c(S(=O)(=O)NC2CCCCC2)c1,6%
3,COC1CCCC1NC(=O)Nc1ncc(Br)cc1C (stereo not drawn),79%
4,CNC(=O)c1cc(Br)cnc1NC,10%
5,COC1(CNC(=O)C[C@H](O)c2ccccc2)CCC1,-2%
6,Cc1cn(Cc2ncc(C(F)(F)F)cc2Cl)c(=O)[nH]c1=O,-18%
7,Cc1ccc2nc(O)c3nnc(C)n3c2c1,15%
8,CC(C)(C)NC(=O)CNc1nnc(C2CC2)s1,12%
9,Cc1nnc(-c2cnn(C)c2N)n1C[C@H]1CCCO1,9%
10,Cc1nn(C)c(C)c1-c1cc(C(=O)Nc2cc(F)ccc2F)c2c(C)nn(C)c2n1,2%
11,O=C(c1ccccc1)n1c(=O)n(C(=O)c2ccccc2)c2ccccc21,7%
12,Cc1ccc(-c2ccnc3c(C(=O)NC4CC4)cnn23)cc1C,4%
13,CC(C)C(C(=O)O)N1Cc2c(cc(O)c3c2OC2(C3)C(C)CCC3C(C)(C)C(O)CCC32C)C1=O (stereo not drawn),5%
14,Cc1c(NC(=O)C(F)(F)[C@@]2(F)OC(F)(F)C(F)(F)C2(F)F)c(=O)n(-c2ccccc2)n1C,-16%
15,Cc1c(N2CCC(C(=O)NC[C@H]3CCCO3)CC2)c(=O)n(CC(C)C)c(=O)n1-c1ccccc1,4%
16,CN(Cc1ccc(-c2ccccc2)cc1)c1cc([C@H]2C[C@@H](N)C2)nc(N)n1,54%
17,O=C(O)c1cc(C=Cc2ccc3ncccc3c2)ncn1,11%
18,Cc1ccc(C(=O)NCCn2cnc3ccccc3c2=O)cn1,-7%
19,NC(=O)CCc1ccc(S(=O)(=O)Cl)cc1,13%
20,Cc1cc(=O)[nH]c(-n2nc(C3CC3)cc2NC(=O)c2ccc(C(C)(C)C)cc2)n1,52%
21,O=C(Nc1ncc(Cc2ccc(Cl)c(C(F)(F)F)c2)s1)c1ccc2nnsc2c1,10%
22,N#Cc1cc(S(=O)(=O)NCCN(C2CC2)S(=O)(=O)c2ccc(Cl)c(C#N)c2)ccc1Cl,86%
23,CCn1cc(C(=O)N(C2CCCCC2)C2CCCCC2)c(C)n1,-13%
24,O=C(CCc1nc2ccccc2c(=O)[nH]1)Nc1ccc(-n2cnnn2)cc1,6%
25,Nc1nc2c(s1)CN(CCc1ccccc1)CC2,41%
